Screening data from PubChem BioAssay.
In the library only some 3.1% were active in any assay of this set; here they are far more common.
ALOX15B inhib – qHTS Assay for Inhibitors of 15-hLO-2 (15-human lipoxygenase 2); Potency, µM (series often up to 57.1 µM), inactives show at the highest dose activity change, negative = inhibition, hits mostly inhibitors; purified 15hLO-2, xylenol orange hydroperoxide absorbance; AID 881, 2007; Polyunsaturated fatty acid lipoxygenase ALOX15B (Homo sapiens), O15296; 0.56% of 110,000 active; further: potency means the concentration at half of the fitted maximal effect; nearly all actives have a fitted effect of over 60% in size
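Read-out: hydroperoxide product oxidises ferrous iron, measured as xylenol orange complex via the 573-to-405 nm absorbance ratio after 30 min. Reaction: 50 nM enzyme, 15 min compound preincubation, 45 uM arachidonic acid, 90 min RT, Hepes pH 7.5 with Triton X-100.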
PNC assembly inh – High Content Assay for Compounds that inhibit the Assembly of the Perinucleolar Compartment | PC3M PTB-GFP, PNC prevalence imaging, 16 h; hits give low values | 3.1% of 140,000 active | activity change (PNC), negative = inhibition, % at 10 µM;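 active means readout at or below -70, meaning at least 70% loss of cells showing the perinucleolar compartment, a nuclear body marking cancer cells; inconclusive means readout between -30 and a set limit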;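 further: plate controls were DMSO wells for no effect and camptothecin positive control wells for full effect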
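Compounds are pinned in duplicate onto adhered PC3M cells stably expressing GFP-tagged PTB and incubated 16 h at 37 C. Cells are then fixed, nuclei stained with Hoechst, and PNC-positive cells counted.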
ALOX12 inhib – qHTS Assay for Inhibitors of 12-hLO (12-human lipoxygenase) | Polyunsaturated fatty acid lipoxygenase ALOX12 (Homo sapiens), P18054 | purified 12-hLO, xylenol orange hydroperoxide absorbance | Potency, µM (titrated, usually from 57.1 µM), for the others: at the highest dose activity change, negative = inhibition, hits mostly inhibitors | 0.12% of 150,000 active; further: potency means the concentration at half of the fitted maximal effect; nearly all actives have a fitted effect of over 55% in size
Target sequence (P18054 whole entry, looked up): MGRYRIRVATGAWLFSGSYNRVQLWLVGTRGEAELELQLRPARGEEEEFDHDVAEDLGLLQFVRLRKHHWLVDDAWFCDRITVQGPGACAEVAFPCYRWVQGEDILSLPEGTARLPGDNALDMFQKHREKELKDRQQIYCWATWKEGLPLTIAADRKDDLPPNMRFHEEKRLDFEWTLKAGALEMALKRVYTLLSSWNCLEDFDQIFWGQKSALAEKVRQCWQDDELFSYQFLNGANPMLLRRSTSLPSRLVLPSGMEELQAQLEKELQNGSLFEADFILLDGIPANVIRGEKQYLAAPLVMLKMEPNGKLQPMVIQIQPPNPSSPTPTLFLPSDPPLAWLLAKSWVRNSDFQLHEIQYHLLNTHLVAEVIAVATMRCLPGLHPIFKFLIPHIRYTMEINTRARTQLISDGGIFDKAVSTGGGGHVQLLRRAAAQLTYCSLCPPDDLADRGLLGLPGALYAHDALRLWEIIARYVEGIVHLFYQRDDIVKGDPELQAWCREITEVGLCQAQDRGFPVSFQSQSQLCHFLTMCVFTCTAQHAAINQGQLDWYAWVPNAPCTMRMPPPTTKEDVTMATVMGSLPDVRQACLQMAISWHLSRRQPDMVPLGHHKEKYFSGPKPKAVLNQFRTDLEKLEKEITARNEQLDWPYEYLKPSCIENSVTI
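150 nM 12hLO, 25 mM Hepes pH 7.0 + 0.01% Triton X-100; cpd preinc 15 min RT; 40 uM arachidonic acid, 30 min RT; Fe-XO 30 min; A573/A405 ratio as read-out.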
Starred values were filed as active, the others as inactive; ? = inconclusive; / = no result shown; [ ] = dose if it differs, or a comment. Unless noted, the call rests on the fitted dose curve; in most records, active means well fitted curve in the direction sought with a large enough effect; inconclusive means small, poorly fitted or top-dose-only effect, or another doubt; inactive means no such curve, though single readings can be large; an effect the other way counts as inactive or inconclusive. Unless noted, on the % scale 0 is the no-effect control and ±100 the full control effect.

SMILES | ALOX15B inhib | PNC assembly inh | ALOX12 inhib
O=[N+]([O-])c1ccc2c(c1)Cc1cc(N=Cc3ccc4c(c3)OCO4)ccc1-2 | -14.1%[11.4 µM] | / | 5.8%[11.4 µM]
CC1CCN(c2ccc(NC(=S)NC(=O)c3ccc(-c4cccc([N+](=O)[O-])c4)o3)cc2)CC1 | ? | 6.1 | -18.0%
CC[C@@]12CCCN3CCc4c(n(c5ccccc45)C(=O)C1)[C@H]32 | -8.3%[11.4 µM] | / | 7.3%[11.4 µM]
Cc1ccc(NC(=O)c2cn(CCC#N)nc2-c2cccs2)c([N+](=O)[O-])c1 | / | -112.5* | -7.6%
CC1CCCN(c2ccc([N+](=O)[O-])cc2C(=O)c2ccccc2)C1 (centres undefined) | / | -99.6* | -4.5%
O=C(NCc1ccccc1)c1ccco1 | / | 19.3 | -2.9%
O=C(O)CN(CCN(CC(=O)O)CC(=O)O)CC(=O)O.[Cu] | -13.4%[11.4 µM] | / | 1.5%[11.4 µM]
NS(=O)(=O)c1cc2c(cc1C(F)(F)F)N[C@H](Cc1ccccc1)NS2(=O)=O | 1.3%[25.6 µM] | / | -1.7%[25.6 µM]
O=C(NCCSc1c(-c2ccccc2)[nH]c2ccccc12)c1cc2ccccc2oc1=O | / | -86.4* | -0.1%
CCCCCCCNC1=CC(=O)CC(c2ccccc2)C1 (centres undefined) | / | 25.0 | -2.3%
Cc1nc(CCNC(=O)Cc2ccc(F)cc2)cs1 | -1.4% | -14.1 | 1.6%
O=C(c1ccccc1)c1cc([N+](=O)[O-])ccc1N1CCOCC1 | / | -112.5* | -2.9%
C/C=C\C(=O)N(CC)c1ccccc1C | 26.7%[25.6 µM] | / | -3.1%[25.6 µM]
NC(N)=NCCCC(=O)O | -6.7%[11.4 µM] | / | -2.8%[11.4 µM]
CCN(CC)S(=O)(=O)c1cccc(C(=O)c2c(C)cc3ccccn23)c1 | / | -93.9* | -7.3%
Cc1cc(=O)oc(C)c1C(=O)OCC(=O)c1ccc(Cl)cc1 | -6.5% | -6.8 | -12.4%
CCCn1c(C)nc2c(NC(C)CN(C)C)nc(C)nc21 (centres undefined) | 1.1% | / | -3.1%
COc1ccc(-c2nc(C)sc2CC(=O)O)cc1 | / | -100.0* | -1.4%
CCC(=O)Nc1nc2ccc(S(C)(=O)=O)cc2s1 | / | -100.0* | -1.5%
O=C(Nc1cccc(Cl)c1)N1CCCC1 | -9.6% | 13.4 | -2.6%
CC1(C)S[C@@H]2[C@H](NC(=O)COc3ccccc3)C(=O)N2[C@H]1C(=O)O (tested in a mixture with another compound) | 29.6%[25.6 µM] | / | 1.6%[25.6 µM]
Cc1n[nH]c(=O)n1-c1cccc(C(F)(F)F)c1 | / | 4.5 | 6.3%
CC(C)=CC(=O)Nc1nnc(-c2ccccc2)s1 | -4.8% | -22.7 | 0.5%
COCCN(CCOC)c1cc(C)c(C#N)c2nc3ccccc3n12 | -0.9% | -95.0* | -1.6%
Cc1ccc(SCc2ccc(C(=O)Nc3ccccc3C(=O)NC(C)C)cc2)cc1 | / | -87.5* | -0.6%
SMILES | ALOX15B inhib | PNC assembly inh | ALOX12 inhib
COc1cccc(Cn2c(-c3nonc3N)nc3ccccc32)c1 | -5.5% | -111.4* | -5.4%
N[C@@H](COP(=O)(O)O)C(=O)O | 14.6% | / | -4.6%
Nc1nc(NCC2CCC(CNS(=O)(=O)c3cccc4ccccc34)CC2)nc2ccccc12 (centres undefined) | 35.8%[0.0915 µM] | / | -1.5%[0.00818 µM]
COCCn1c(=O)c(C)nc2cnc(OC)nc21 | -2.4% | / | /
COc1ccc(NC(=O)CSc2c(C)n[nH]c2C)cc1 | -13.8% | -14.4 | -0.3%
Cc1noc(C)c1CSc1ccc2ccccc2n1 | / | -118.9* | -0.6%
Cc1cc(C)cc(NC(=O)c2ccc(S(=O)(=O)C(F)F)cc2)c1 | / | -28.7 | -2.5%
Cc1oc2c(c1C(=O)Nc1cccc3ccccc13)CCCC2 | 7.1% | 20.8 | 5.1%
CC(C)OC(=O)CSc1nnc(-c2cnccn2)n1C | / | -91.3* | -3.8%
O=C(NN=C1C2CC3CC(C2)CC1C3)c1ccncc1 | -6.6% | -25.7 | -6.1%
COc1cc(C(=O)CSc2nncn2C)cc(OC)c1OC | 5.5% | -110.7* | -5.4%
CC1CC(OC(=O)c2ccccc2O)CC(C)(C)C1 (centres undefined) | 0.7% | / | -10.0%
COc1cc(NC(=S)NC(=O)c2ccc(C(C)(C)C)cc2)ccc1NC(=O)c1cccs1 | / | -115.1* | 10.9%
Cc1ccc2oc(=O)c3cnn(CC(=O)NC4CCN(Cc5ccccc5)CC4)c3c2c1 | 5.5% | -0.7 | -3.9%
O=C(Cc1ccc(F)cc1)N/N=C/c1ccccn1 | / | -113.0* | -5.2%
CCCCc1ccc(NC(=S)Nc2ccc(Cl)c(S(=O)(=O)N(C)C)c2)cc1 | / | -119.1* | -7.2%
Cc1ccc(C2CC(=O)Oc3cc(C)c(Cl)c(C)c32)cc1 (centres undefined) | -1.9%[0.0915 µM] | / | -14.0%[0.00818 µM]
COc1ccccc1C(=O)Nc1ccc2c(c1)nc1n2CCSC1 | 42.8% | ? | -2.3%
CC(C)Oc1ccc(N2CC(C(=O)Nc3ccccc3F)CC2=O)cc1 (centres undefined) | 1.1% | 66.1 | -3.8%
Cc1ccc(C)c(NC(=S)NNC(=O)c2csc(C(C)C)c2)c1 | / | -118.9* | -22.2%
CN(N=O)C(=O)N[C@H]1[C@@H](O)[C@H](O)[C@H](CO)O[C@@H]1O | 4.1%[25.6 µM] | / | 1.3%[25.6 µM]
CCCC[C@@H]1C[C@H]1C(NC(=O)c1ccccc1)c1ccccc1C(F)(F)F (some centres undefined) | -1.5% | / | 0.7%
COc1cc(N=c2ssnc2Cl)cc(OC)c1 | ? | ? | 10µM*
N#CC(C#N)=CNCCN1CCN(C=C(C#N)C#N)CC1 | -6.6%[11.4 µM] | / | 0.9%[11.4 µM]
COC(=O)c1ccc(NC(=O)CN2C(=O)CSC2=O)cc1 | -1.7% | 2.9 | 4.4%
SMILES | ALOX15B inhib | PNC assembly inh | ALOX12 inhib
CCOC(=O)c1c(CN(CC)CC)oc2cc(Br)c(O)cc12 | 18.4% | 24.0 | -3.5%
Cc1cc(NCCCCO)n2c(nc3ccccc32)c1C#N | -14.8%[11.4 µM] | ? | 7.0%
N=C(N)CCNC(=O)[C@@H]1CCC(N)=N1 | -4.0%[11.4 µM] | / | -4.1%[11.4 µM]
CCOC(=O)c1c(CN(CC)CC)oc2ccc(OC)cc12 | / | -100.0* | 4.0%
Cc1ccnc(NS(=O)(=O)c2ccc(NS(=O)(=O)c3ccccc3)cc2)n1 | / | -100.0* | 12.3%
O=C(Nc1nnc(C2CC2)s1)c1cc(-c2ccccc2)nn1-c1ccccc1 | 26.0% | -81.5* | 1.0%
Cn1c(=O)c2c(nc(Sc3ncccn3)n2Cc2ccccc2Cl)n(C)c1=O | 0.8% | ? | 9.0%
COc1ccc(-c2cc3c(=O)n(CC(=O)NC4CCN(Cc5ccccc5)CC4)ncn3n2)cc1 | 11.3% | -90.5* | -7.5%
N#Cc1cccc(Cn2nnc(-c3ccccc3)n2)c1 | -1.8% | 6.5 | -1.8%
COC(=O)N1C2=C(c3ccccc3[C@@H]1CC(=O)Nc1ccc(Br)cc1)[C@@H]1C(=O)N(c3ccccc3)C(=O)[C@@H]1[C@H](C)C2 | / | / | -0.5%[11.4 µM]
